This note sets out measurements from the supplement of paper PMC9694430.

Several values for one entry are separate records, joined by “and”; a condition that tells them apart may be missing. Identical values can stand only once. Counter-ions that a name gives are not always drawn.
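Also: purified Escherichia coli-expressed rice kinase domain construct.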

The test system of the experiment is LOC_OS04G57630-cb004. Kind of experiment: thermal shift delta Tm vs DMSO control; higher = stronger stabilization (binding). Conditions: 12.5 µM; protein concentration 2 µM. The gist of the method:
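Thermal shift values come from differential scanning fluorimetry on purified rice kinase domains made in E. coli, with melting temperatures obtained from Boltzmann fits. Samples of 19.5 μl held 2 μM kinase, 100 mM potassium phosphate pH 7.5, 150 mM NaCl, 10% glycerol, 5 × SYPRO Orange and compound in DMSO, and were heated from 25°C to 95°C at 0.05°C/s. Each shift is a triplicate mean relative to the DMSO-only protein sample.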
Regarding `c1cncc(CN2CCC(n3ncc4c(N5CCOCC5)nc(-c5ccc6[nH]ccc6c5)nc43)CC2)c1`, the “thermal shift delta Tm” value is 0.55 °C.

Turning to `CCCS(=O)(=O)Nc1ccc(F)c(C(=O)c2c[nH]c3ncc(Cl)cc23)c1F`, the “thermal shift delta Tm” value was determined as 0.51 °C.

Regarding `COC(=O)N[C@@H](C)CNc1nccc(-c2cn(C(C)C)nc2-c2cc(Cl)cc(NS(C)(=O)=O)c2F)n1` [Encorafenib (LGX818)], the “thermal shift delta Tm” value was -0.17 °C.

In the case of `O=C1c2c(O)cc(O)cc2OC(c2ccc(O)c(O)c2)C1O` (stereo not drawn) [Taxifolin (Dihydroquercetin)], the “thermal shift delta Tm” value is 0.11 °C.

For `CCCCCCCCCCCCc1ccc(S(=O)(=O)Nc2nncs2)cc1`, the “thermal shift delta Tm” value was -0.02 °C.

Turning to `COc1cc2c(c(OC)c1OC)-c1c(cc3c(c1OC)OCO3)CC(C)C(C)C2` (stereo not drawn) [Schisandrin B (Sch B)], the “thermal shift delta Tm” value is 0.17 °C.

Consider `CS(=O)(=O)c1ccc(-c2cnc(N)c(C(=O)Nc3ccccc3)n2)cc1`, for which the “thermal shift delta Tm” value was 0.45 °C.

On to `CC1Oc2cc(cnc2N)-c2c(nn(C)c2C#N)CN(C)C(=O)c2ccc(F)cc21` (stereo not drawn), for which the “thermal shift delta Tm” value turned out to be 0.38 °C.

In the case of `Cc1ccc2nc(NCCN)c3ncc(C)n3c2c1`, the “thermal shift delta Tm” value was -0.03 °C.

Turning to `C[C@@H](N)c1ccc(C(=O)Nc2ccnc3[nH]ccc23)cc1`, the “thermal shift delta Tm” value was 0.16 °C.

In the case of `CCn1c(N)c(C(=O)NC)c(=O)c2ccc(C#CC(C)(O)COC)nc21` (stereo not drawn), the “thermal shift delta Tm” value was determined as 0.45 °C.

As to `COC(=O)[C@]12CCC(C)(C)C[C@H]1[C@H]1C(=O)C=C3[C@@]4(C)C=C(C#N)C(=O)C(C)(C)[C@@H]4CC[C@@]3(C)[C@]1(C)CC2` [Bardoxolone Methyl], the “thermal shift delta Tm” value is -4.85 °C.

Turning to `COc1cc(Nc2ncc(F)c(Nc3ccc4c(n3)N(COP(=O)(O)O)C(=O)C(C)(C)O4)n2)cc(OC)c1OC` [R788 (Fostamatinib) Disodium], the “thermal shift delta Tm” value amounted to 0.34 °C.

In the case of `CC#CC(=O)Nc1ccc2ncnc(Nc3cccc(Br)c3)c2c1`, the “thermal shift delta Tm” value was found to be 1.19 °C.

For the compound `Cc1c(C(=O)N2CCOc3ccc(-c4ccc(N)nc4)cc3C2)ccc(S(C)(=O)=O)c1F`, the “thermal shift delta Tm” value is 0.14 °C.

As to `COc1ccc(-c2ccc3c(N4CCOCC4)nc(N4C[C@@H](C)O[C@@H](C)C4)nc3n2)cc1CO`, the “thermal shift delta Tm” value is -0.55 °C.

With `O=C(Nc1cnn2ccc(N3CCC[C@@H]3c3cc(F)ccc3F)nc12)N1CC[C@H](O)C1` [Larotrectinib (LOXO-101) sulfate], the “thermal shift delta Tm” value was -0.61 °C.

With `O=C(NCCCNc1nc(Nc2cccc(NC(=O)N3CCCC3)c2)ncc1I)c1cccs1`, the “thermal shift delta Tm” value came out at 5.69 °C.

For the compound `Nc1cccc(-c2cc3c(Oc4cccc(O)c4)ncnc3[nH]2)c1`, the “thermal shift delta Tm” value worked out at 1.21 °C.

Take `CC(C)(C)NC(=O)c1cncn1C1CCN(c2ccc(-c3nnc(C(F)(F)F)o3)cn2)CC1`: the “thermal shift delta Tm” value is -0.11 °C.

Turning to `Nc1nc2cc(-c3ccc4ncc(C(=O)N5CCOCC5)n4c3)ccc2o1` [Serabelisib (INK-1117,MLN-1117,TAK-117)], the “thermal shift delta Tm” value is 0.92 °C.

On to `COCCOc1ccc2c(c1)ncn2-c1ccc2cccc(N3CCC(N)CC3)c2n1`, for which the “thermal shift delta Tm” value was found to be 6.59 °C.

On to `CC(C)CCN1c2nc(Nc3cc(F)c(O)c(F)c3)ncc2N(C)C(=O)C1C` (stereo not drawn), for which the “thermal shift delta Tm” value came out at 1.73 °C.

For the compound `O=c1cc(-c2cccc3c2Sc2ccccc2S3)oc(N2CCOCC2)c1`, the “thermal shift delta Tm” value is -0.22 °C.

Consider `N=C(N)NC(=N)NCCc1ccccc1` [Phenformin HCl], for which the “thermal shift delta Tm” value was 0.25 °C.

For `CC(C)=CC[C@@H](O)C1=CC(=O)c2c(O)ccc(O)c2C1=O` [Shikonin], the “thermal shift delta Tm” value is -1.93 °C.

For the compound `CCN(CC)CCNC(=O)c1c(C)[nH]c(/C=C2\C(=O)Nc3ccc(F)cc32)c1C` [Sunitinib], the “thermal shift delta Tm” value stood at 4.01 °C.

Take `Nc1ncnc2c1c(-c1cnc3[nH]ccc3c1)nn2C1CCCC1`: the “thermal shift delta Tm” value was 0.91 °C.

`CC(=O)Nc1cccc(-n2c(=O)n(C3CC3)c(=O)c3c(Nc4ccc(I)cc4F)n(C)c(=O)c(C)c32)c1`: the “thermal shift delta Tm” value was determined as 0.23 °C.

On to `O=C(NC[C@H](O)CO)c1ccncc1Nc1ccc(I)cc1F`, for which the “thermal shift delta Tm” value amounted to 0.16 °C.

On to `COc1cc2ncnc(Oc3ccc(CC(=O)Nc4cnn(C(C)C)c4)cc3)c2cc1OC`, for which the “thermal shift delta Tm” value was found to be 1.78 °C.

In the case of `Nc1cccc(S(=O)(=O)N2CCCN(S(=O)(=O)c3ccc4c(c3)OCCO4)CC2)c1`, the “thermal shift delta Tm” value was -0.1 °C.

As for `CCN1CCN(Cc2ccc(C(=O)Nc3ccc(C)c(Oc4ccc5c(c4)CC(=O)N5)c3)cc2C(F)(F)F)CC1`, the “thermal shift delta Tm” value came to 0.33 °C.

With `C=CC(=O)Nc1ccc2ncnc(Nc3ccc(OCc4cccc(F)c4)c(Cl)c3)c2c1`, the “thermal shift delta Tm” value is 2.39 °C.

As for `Nc1ccc(-c2ccc3ncc4ccc(=O)n(-c5cccc(C(F)(F)F)c5)c4c3c2)cn1` [Torin 2], the “thermal shift delta Tm” value is 0.09 °C.

Consider `C[C@@H]1CCN(C(=O)CC#N)C[C@@H]1N(C)c1ncnc2[nH]ccc12`, for which the “thermal shift delta Tm” value was -0.1 °C and 0.49 °C.

With `CN1CCCN(C(=O)c2cccc(-c3ccc(/C=C4/C(=O)Nc5ccc(Cl)cc54)o3)c2)CC1`, the “thermal shift delta Tm” value amounted to 2.23 °C.

Turning to `C[C@@H](Oc1cc(-c2cnn(C3CCNCC3)c2)cnc1N)c1c(Cl)ccc(F)c1Cl`, the “thermal shift delta Tm” value stood at 3.33 °C.
